IDE cell inh: inhibits human insulin-degrading enzyme in HEK cells | P14735 | FAbetaB cleavage, fluorescence polarization | inhibition, % at 5.59 µM | 320,000 compounds, 0.41% hits | AID 434962;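 active = percent inhibition above the average of all tested compounds plus 3 SD, set per screening campaign, cut at about 16% in these data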;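 note: IDE supplied by intact live HEK cells; FP after avidin binding of uncleaved biotin substrate so inhibition keeps polarization high; 0% = DMSO wells and 100% = 60 µM reference IDE inhibitor Ii1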
IDE cell activ: boosts human insulin-degrading enzyme activity in HEK cells; P14735; activation, % at 5.96 µM; 340,000 compounds, 0.073% hits; FAbeta-B cleavage, fluorescence polarization; 0% vehicle, 100% cell-free pure enzyme wells;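 active = activation above the mean of all tested compounds plus 3 SD, set per screening campaign, cut at about 17% in these data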
PolyA inh: yeast polyadenylation inhibition; S. cerevisiae SKY197-pL101 polyadenylation reporter, beta-gal luminescence; efflux-impaired pdr1/pdr3 knockout yeast; score 100 = 6 SD above DMSO; activity score, % at 12 µM; 300,000 compounds, 0.02% hits;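 active = lowest replicate activity score at least 50, where 100 means six control SD above control mean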;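 note: yeast exposed to compound for 9 h at 30 °C; higher score means more reporter readthrough which indicates perturbed polyadenylation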
ALR H2O2 inh: inhibitors of human sulfhydryl oxidase ALR; 290,000 compounds, 3.8% hits; P55789; purified ALR, DTT oxidation, H2O2 HRP-luminol luminescence; AID 485317; inhibition, % (concentration not given with the values);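 active = mean replicate inhibition above about 79%, with every replicate also reaching it, limit read from the data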
Target sequence (P55789 whole entry, looked up): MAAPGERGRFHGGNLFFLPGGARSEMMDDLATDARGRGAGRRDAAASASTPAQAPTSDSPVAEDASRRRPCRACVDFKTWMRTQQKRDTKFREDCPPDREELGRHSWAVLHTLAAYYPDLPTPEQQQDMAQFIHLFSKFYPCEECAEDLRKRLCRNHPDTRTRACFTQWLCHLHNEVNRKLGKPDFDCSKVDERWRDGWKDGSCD
M18AAP inhibitor: blocks P. falciparum M18 aspartyl aminopeptidase; recombinant PfM18AAP, H-Glu-NHMec fluorogenic cleavage; inhibition, % at 7.35 µM; 290,000 compounds, 1.2% hits;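 active = inhibition above the campaign mean inhibition over all tested compounds plus 3 SD, cut at about 28% in these data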;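 note: 0% = plate median of test compound wells and 100% = 2 mM ZnCl2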
CaV13 ICDI inh: Primary screen for inhibitors of IQ motif and Ca2+-dependent inactivation inhibitor domain binding in CACNA1D, Förster resonance energy transfer in living cells, …; HEK cells, CFP/YFP FRET ICDI-IQ, plate reader, 10 min; percent FRET-ratio fall versus neutral wells; inhibition, % at 12.3 µM; 340,000 compounds, 0.098% hits; AID 743397;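 active = mean replicate inhibition of at least 30% and at least 1% of replicates passing that level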;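 note: 0% = median of the neutral control wells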
Starred values were filed as active, the others as inactive; x = no result given; + = active, no number. An excerpt weighted towards active compounds, which were near 4.1% of everything screened.

SMILES	IDE cell inh	IDE cell activ	PolyA inh	ALR H2O2 inh	M18AAP inhibitor	CaV13 ICDI inh
CC1(C)NC(=O)N(CC(=O)OCC(=O)c2ccc(Br)s2)C1=O	7.2	1.3	x	-5.4	x	-5.4
C=CCn1c(SCc2ccccc2F)nc2cc(C(=O)O)ccc2c1=O	4.7	-2.5	20.8	98.5*	5.8	-3.8
O=c1oc2ccccc2c(NC2CCCCC2)c1NS(=O)(=O)c1ccc(F)cc1	-4.5	4.6	14.6	10.3	1.7	-15.0
CCOCc1nnc(NC(=O)c2ccc3c(c2)OCO3)s1	-3.4	5.7	-0.2	-0.2	0.7	x
Cc1ccc(-c2nc(CS(=O)CC(=O)NCCC(C)C)c(C)o2)cc1 (centres undefined)	0.7	5.3	-12.5	98.2*	-2.6	7.8
CCOC(=O)c1c(NC(=O)CC2Sc3ccc(C(F)(F)F)cc3NC2=O)sc(C)c1C (centres undefined)	-2.5	0.7	10.0	-7.7	-3.4	-2.5
Cc1cccc(NC(=O)CN(CC2CCCO2)C(=O)c2cc(S(=O)(=O)N(C)C)ccc2F)c1C (centres undefined)	2.4	1.0	x	0.1	x	-12.0
CCn1nc(NS(=O)(=O)c2ccccc2[N+](=O)[O-])c2cc3cccc(C)c3nc21	-4.2	7.3	5.5	91.5*	5.6	-4.1
C=CCN=C1NC(c2cccc(Cl)c2)C(C(=O)OC)=C(C)N1C (centres undefined)	x	x	x	x	x	-5.0
CC(C)Oc1cccc(C(=O)N/N=C/c2coc3ccccc3c2=O)c1	x	2.9	x	97.5*	12.3	-5.8
O=C(CSC1=NCCS1)Nc1cccc(F)c1	0.2	3.6	2.2	98.8*	-1.7	-2.9
C/C(=N\NC(=O)c1cc(C)oc1C)c1ccc(N2CCOCC2)cc1	3.9	-2.4	3.5	82.6*	-1.6	-6.6
CCOC(=O)C1C(=O)CC(C)(O)C(C(=O)OCC)C1c1ccc(N(CC)CC)cc1 (centres undefined)	0.8	5.2	9.2	98.1*	-1.9	-5.3
Cc1c(NS(=O)(=O)c2ccc3c(c2)NC(=O)CC(=O)N3)cccc1[N+](=O)[O-]	3.4	4.2	-3.2	-7.0	0.1	-2.6
CCCN(C(=O)CSc1n[nH]c(-c2ccc(OC)cc2)n1)c1c(N)n(Cc2ccccc2)c(=O)[nH]c1=O	8.5	2.0	-9.3	86.5*	x	-13.4
CCn1c(CCCc2ccc(OC)c(C)c2)n[nH]c1=S	-6.2	-4.8	12.9	7.3	28.7*	-2.0
O=C(CSc1ccc(Cl)cc1)Nc1ccc(NC(=O)c2ccco2)cc1	3.7	2.6	-32.5	99.6*	2.6	-15.4
Cc1onc(-c2ccccc2)c1C(=O)NC(=S)NNC(=O)c1ccc(O)cc1O	-0.9	0.0	-13.0	92.2*	30.2*	-3.2
C[C@H](CO)N1C[C@H](C)[C@@H](CN(C)S(=O)(=O)c2ccccc2)Oc2c(NC(=O)C3CCCCC3)cccc2C1=O	7.0	4.7	x	-2.0	x	-3.6
CCN(CCNC(=O)C1CC(=O)N(CCc2ccccc2)C1)c1ccccc1 (centres undefined)	4.3	-3.0	9.3	99.4*	27.5	x
COC(=O)c1c(C(=O)OC)c(-c2ccc(F)cc2)n2c1CSC2	-2.0	3.9	-5.3	98.8*	-6.4	-4.1
O=c1c2ccccc2nc(N/N=C/c2c(O)ccc3ccccc23)n1O	-2.2	5.2	22.5	-9.3	30.4*	x
Cc1cc(N2CCN(C(C(=O)NC3CCCC3)C(C)(C)C)CC2)c2ccccc2n1 (centres undefined)	x	x	x	x	x	-3.2
COc1cc(/C=C2\CCc3c2nc2ccccc2c3C(=O)O)cc(OC)c1OC	7.6	5.2	12.3	-4.8	12.4	-5.5
O=C1[C@@H]2C(c3ccc(F)cc3)=NO[C@@H]2C(=O)N1Cc1ccccc1	-7.8	x	1.7	0.4	2.5	-1.9
SMILES	IDE cell inh	IDE cell activ	PolyA inh	ALR H2O2 inh	M18AAP inhibitor	CaV13 ICDI inh
CCN1CCN(C(=O)CS(=O)(=O)Cc2nc(-c3cccc(OC)c3)oc2C)CC1	4.0	8.2	5.0	98.8*	5.2	-7.0
Cc1cccc(N2CCN(c3cccc(C)c3)C2c2cccnc2)c1	-4.6	4.1	-9.9	95.2*	0.3	-5.0
CCCCCCn1c(N2CCCC2)nc2c1c(=O)n(C)c(=O)n2C	-3.3	3.5	-3.2	97.3*	-1.0	-5.0
Cc1n[nH]c2ccc([N+](=O)[O-])cc2c1=O	x	x	x	x	x	-15.7
CCC1(c2ccccc2)NC(=S)N(c2ccc(C)cc2)N1 (centres undefined)	12.2	3.8	-9.0	93.7*	18.3	-1.2
CCOC(=O)c1[nH]c(CN2CCN(c3ccc(OC)cc3)CC2)c(C(=O)OCC)c1C	-1.6	1.6	2.6	27.1	-5.0	-3.8
CCC(CC)c1nnc(NC(=O)c2c(-c3ccccc3)noc2C)s1	-0.1	-1.4	-0.8	77.8*	6.8	3.5
CCOP(=O)(OCC)C(Nc1ccc(C(=O)O)cc1)c1ccccc1 (centres undefined)	1.7	-2.9	23.2	-1.2	-14.3	-6.3
CC(C)c1ccc(NC2CCCN(C(=O)CCCn3cncn3)C2)cc1 (centres undefined)	0.7	4.6	12.7	96.2*	3.5	-2.0
O=C(Nc1ccc([N+](=O)[O-])cc1)c1cccc([N+](=O)[O-])c1	x	x	x	x	x	-11.0
O=C(NNC(=S)Nc1ccccc1)C1CC1	1.7	-8.7	22.0	45.3	5.9	-8.5
Cc1ccnc(N2CCC(C(=O)NCc3ccccc3F)CC2)n1	3.7	13.1	-0.9	0.3	4.9	-2.8
O=C1NN(c2ccccc2)C(=O)/C1=C\c1cccc(OC(=O)c2cccs2)c1	5.2	3.2	7.1	89.1*	1.0	-0.6
COc1ccc(NC(=O)CSc2nnc3n2CCCCC3)cc1S(=O)(=O)N1CCOCC1	-0.7	0.9	x	-14.8	x	-6.3
CC(Oc1ccc(C#N)cc1)C(=O)c1ccc(F)c(F)c1 (centres undefined)	0.0	1.9	14.9	-17.7	-15.1	0.1
COC(=O)c1c(NC(=O)COc2ccc(Cl)cc2)sc2c1CC(C)(C)NC2(C)C	2.4	9.7	1.0	-18.0	1.4	x
CC(/C=N/n1c(-c2ccc(Cl)cc2)n[nH]c1=S)=C\c1ccco1	-4.2	-10.5	-19.9	46.8	15.4	-14.6
Cc1ccc(/C=C/C(=O)c2c(C)nc3ccccn23)cc1	2.5	0.4	-13.9	97.7*	3.5	-7.8
CCCc1nc(SCC(=O)c2ccc(F)cc2)c2ccccc2n1	5.9	0.5	-21.1	98.9*	7.0	9.5
CCOC(=O)C1CCN(C(=O)c2ccc(S(=O)(=O)Nc3ccccc3Cl)cc2)CC1	x	5.4	x	x	x	-6.2
COc1ccc(CCNC(=O)CS(=O)Cc2nc(-c3ccc(C)cc3)oc2C)cc1OC (centres undefined)	6.4	-0.1	-29.0	99.0*	-5.0	-7.1
CCC/C(=C1/c2ccccc2C(=O)N1c1ccccc1)c1c(C)noc1C	x	x	x	x	x	-5.1
COc1cc(/C=N/Nc2nc(C)cc(=O)[nH]2)ccc1O	-0.5	0.7	15.2	98.5*	18.9	-19.4
